Source: PubChem
EP2 modulator: modulates human prostaglandin E2 receptor EP2 signaling; EP2-expressing cells, cAMP HTRF FRET, PGE2 co-stimulation; induction, % at 25 µM; hit rate 0.83% among 260,000; AID 940;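 active means compounds whose cAMP rise, as percent of the full-agonist control response, exceeds 60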;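 further: rat C6 glioma line stably carrying human EP2 under a CMV promoter; the protocol text gives 20 µM as final concentration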
Target sequence (P43116 whole entry, looked up): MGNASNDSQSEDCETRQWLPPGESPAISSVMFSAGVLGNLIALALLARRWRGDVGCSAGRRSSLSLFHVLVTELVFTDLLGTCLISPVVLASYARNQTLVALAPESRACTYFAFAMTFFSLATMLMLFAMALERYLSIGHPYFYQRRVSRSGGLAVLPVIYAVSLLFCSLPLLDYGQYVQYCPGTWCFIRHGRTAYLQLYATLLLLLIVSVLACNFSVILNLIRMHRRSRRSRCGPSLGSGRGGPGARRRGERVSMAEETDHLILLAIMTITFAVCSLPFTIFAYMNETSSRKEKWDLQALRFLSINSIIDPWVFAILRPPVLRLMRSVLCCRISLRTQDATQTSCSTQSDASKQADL
EP2 antag: inhibitors of human EP2 prostaglandin E2 receptor | P43116 | C6 glioma cells expressing human EP2, cAMP TR-FRET; cells stimulated with saturating PGE2 | inhibition, % at 25 µM | hit rate 0.52% among 260,000 | AID 1422;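 active means percent inhibition above 40 after rounding to a whole number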;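 further: rat C6 glioma host cells with rolipram phosphodiesterase inhibitor present; the protocol text gives 20 µM as final concentration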
S1P4 antag: blocks the human S1P4 receptor; O95977; S1P4-expressing cells, antagonist mode, reporter read-out; inhibition, % at 4.98 µM; hit rate 0.26% among 220,000; AID 1510; in the data active means inhibition above about 29%
S1P4 ag: agonists of human S1P4 receptor | O95977 | S1P4-expressing cell line, agonist reporter assay | activation, % at 4.98 µM | hit rate 0.35% among 220,000 | AID 1509; in the data active means activation above about 11%
INS promoter inh: TRM-6 insulin promoter activity inhibition; TRM-6 cells (human fetal islet line), insulin promoter-eGFP reporter, imaging; reporter expression induced with tamoxifen; inhibition, % at 2 µM; hit rate 0.9% among 130,000; AID 1273;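 active means inhibition above the mean plus 3 SD, with well images judged a real hit on visual review, cut at about 60% in these data, passing the limit was not always enough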
S1P3 antagonist: antagonists of human S1P3 receptor; Q99500; CHO S1P3 NFAT-BLA reporter, FRET fluorescence, antagonist mode; inhibition, % at 4.98 µM; hit rate 0.27% among 170,000;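 active means inhibition above the plate cutoff, the mean inhibition of test wells on that plate plus 3 SD, cut at about 28% in these data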;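 further: cells challenged with S1P at its EC80 of 0.8 µM; blue over green emission ratio from cleaved BLA substrate after 4 h stimulation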
EP2 confirm: EP2 receptor cAMP induction, counter-screens negative; C6 glioma EP2 cells, cAMP HTRF induction; plus low (about EC15) PGE2 agonist; shares compounds with EP2 modulator; calls only at 20 µM (by protocol); hit rate 47% among 1,300; AID 1080;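 active means cAMP induction above 50% in the main assay while under 30% in all four parallel counter assays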;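 further: rat C6 glioma cells stably expressing human EP2 receptor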
A number is an active result; . = inactive; / = no result given; + = active, no number; ! = not active in a repeat. The list is not random: actives were taken first. Their share in the collection is about 2.4%.

SMILES | EP2 modulator | EP2 antag | S1P4 antag | S1P4 ag | INS promoter inh | S1P3 antagonist | EP2 confirm
Cc1cc2ccc(C)c(C)c2nc1SCC#N | 66 | . | . | . | . | . | +
CCN(CC)CCN1C(=O)c2cccc3cc(N)cc(c23)C1=O | . | . | . | . | / | . | .
Cc1ccnc(NS(=O)(=O)c2cccs2)c1 | 83 | . | . | . | . | . | .
Cc1cc(C)c2c(=O)n(CC(=O)Nc3ccc(Br)c(C)c3)sc2n1 | . | . | . | . | / | . | /
Cc1ccsc1-c1n[nH]c(=S)n1C1CCCCC1 | 63 | . | . | . | . | . | .
CCc1oc2ccccc2c1C(=O)c1cc(Br)c(O)c(Br)c1 | 67.9! | . | . | . | . | . | .
C=CCSc1nc(N(CC)CC)c2sccc2n1 | 67 | . | . | . | . | / | .
Cc1noc(C)c1CSc1nc2ccccc2c(=O)n1-c1ccccc1 | . | . | . | . | / | . | .
COc1ccc(N=N/C(=C\O)C(=O)c2cccs2)cc1 | 67.2 | . | . | . | . | . | .
CCn1c2c(c3cc(OCC(C)C)ccc31)CCCC2=O | 74 | . | . | . | . | / | +
CC(C)=CCC/C(C)=C/CC/C(C)=C/CSc1ccccc1C(=O)O | 73.4 | . | / | / | / | / | .
Cn1c(=O)c2c(nc(SCC(=O)NCC3CCCO3)n2Cc2ccc(F)cc2)n(C)c1=O (stereo unspecified) | . | . | . | . | . | . | /
O=C(NCc1ccco1)c1cc(=O)c2ccccc2o1 | . | . | . | . | . | . | /
COc1cc(OC)c(NC2c3ccccc3C(=O)N2c2cc(C)ccn2)cc1Cl (stereo unspecified) | . | . | . | . | / | . | /
COc1ccc(/C=C(\C#N)C(N)=O)cc1OC | 76.5 | . | / | / | / | / | .
CCOC(=O)c1c(NC(=O)c2ccoc2C)sc(C(=O)N(C)C)c1C | . | . | . | . | . | / | .
Cc1cccc(-n2c(CCc3ccccc3)nnc2SCC(=O)c2ccccc2)c1 | 64.3 | . | . | . | . | . | .
Cc1ccc(NC(=O)C(C)Sc2nc(C)cc(=O)[nH]2)cc1 (stereo unspecified) | . | . | / | / | / | / | /
COc1ccc2[nH]c(=O)c(CN(C(=S)NCCc3ccccc3)C3CCCC3)cc2c1 | . | . | / | / | / | / | /
O=C(O)c1csc(N/N=C/c2ccc(Br)cc2)n1 | 73 | . | . | . | . | . | .
COc1ccc(C(=O)/C(=C/O)N=Nc2ccc(F)cc2)cc1 | 69.0 | . | . | . | / | . | +
N#Cc1c(-c2ccco2)nc(SCc2ccc(F)cc2)[nH]c1=O | 75.3 | / | . | . | . | . | .
Cc1ccccc1Nc1c(-c2ccccn2)nc2ccccn12 | 66 | . | . | . | / | . | .
c1ccc(Cc2nnc(Sc3ccccc3)c3ccccc23)cc1 | 69 | . | . | . | . | / | .
Cc1ccc2nc(-c3ccccn3)c(Nc3ccccc3C)n2c1 | 67 | . | . | . | / | . | .
SMILES | EP2 modulator | EP2 antag | S1P4 antag | S1P4 ag | INS promoter inh | S1P3 antagonist | EP2 confirm
O=C1/C(=C/C=C2/Sc3ccccc3N2CCO)SC(=S)N1c1ccccc1 | . | . | / | / | / | / | /
COc1ccc(C2=Nn3c(nnc3C3CCCCC3)SC2)cc1OC | 77 | . | . | . | . | / | +
CC(C(=O)N1CCC(n2nnc3ccccc3c2=O)CC1)c1ccccc1 (stereo unspecified) | . | . | / | / | / | / | /
Cc1ccc2c3c(cccc13)-c1ccccc1C2=O | 79 | . | . | . | . | . | +
Cc1ccc(-n2nnnc2SCC(=O)Nc2ccc(N(C)C)cc2)cc1C | . | . | / | / | / | / | /
Cc1cc(NC(=O)c2cc(-c3ccccn3)nc3ccccc23)no1 | . | . | . | . | . | . | /
CCCNS(=O)(=O)c1ccc(OC)c(Cl)c1Cl | . | . | . | . | . | / | /
CCN(CC)C(=O)CSc1nnc(COc2cccc3ccccc23)n1CC | . | . | / | / | / | / | /
CCOC(=O)c1cnn(-c2nc(-c3ccc(F)cc3)cs2)c1C(F)(F)F | 65.3 | . | . | . | . | / | .
COC(=O)COc1ccc(S(=O)(=O)N2CCN(c3ccccc3)CC2)cc1 | . | . | . | . | . | . | /
Cn1nc(-c2ccccc2)c(-c2nc(-c3cccc(C(F)(F)F)c3)no2)c1Cl | . | . | . | . | . | / | .
CCCn1c(NCc2cc(OC)c(OC)c(OC)c2)nc2ccccc21 | . | . | / | / | / | / | /
CN(C)c1oc(-c2ccccc2Cl)nc1P(=O)(c1ccccc1)c1ccccc1 | 70.6 | . | . | . | . | / | +
CCCCSc1nnc(-c2ccccc2NC(C)=O)c(=O)[nH]1 | . | . | . | . | / | . | /
